Only a selection was taken, and hits are over-represented in it overall.
IMPase Li cell = cell-permeable IMPase inhibitors with lithium potentiation. CHO-M1 cells, IP1 TR-FRET (IP-One), carbachol + lithium. Potency, µM (top dose mostly 59.4 µM), for the others: top-dose activity, negative = IMPase inhibition, most hits filed as inhibitors. actives 0.35% (n = 210,000). AID 1457;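 also: IP1 builds up when IMPase is blocked and the TR-FRET signal falls; plate controls were basal vehicle for no effect and high inhibitor control for full effect; nearly all actives have a fitted effect of over 50% in size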
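Steps: plate 2000 CHO-M1 cells per well and culture 16–30 h; add compound and lithium; incubate 30 min, 37C; add d2-IP1 tracer and Eu cryptate anti-IP1 antibody in lysis buffer; read after 10 min at room temperature.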
Tb PFK block = T. brucei PFK enzyme inhibition. Potency, µM (doses to about 57.5 µM), inactives show top-dose activity, negative = inhibition, hits mostly inhibitors. T. brucei PFK, ADP-Glo luminescence. actives 0.17% (n = 330,000). O15648;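 also: 0% = uninhibited 1x PFK enzyme wells and -100% = no-enzyme wells; nearly all actives have a fitted effect of over 60% in size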
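1.25 nM PFK with 0.5 mM F6P and 0.1 mM ATP in 0.1 M TEA pH 8.0, 5 mM MgCl2, incubated 45 min at room temperature; ADP measured by ADP-Glo luminescence; compounds titrated up to 57 uM.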
NPSR antagonist = neuropeptide S receptor (human) antagonism, cAMP. CHO-NPSR cells, cAMP TR-FRET, antagonist mode. Potency, µM (series often up to 38.3 µM), without a hit: top-dose activity change, negative = inhibition, most hits filed as inhibitors. actives 1% (n = 220,000); also: nearly all actives have a fitted effect of over 50% in size
Target sequence (Q6W5P4 whole entry, looked up): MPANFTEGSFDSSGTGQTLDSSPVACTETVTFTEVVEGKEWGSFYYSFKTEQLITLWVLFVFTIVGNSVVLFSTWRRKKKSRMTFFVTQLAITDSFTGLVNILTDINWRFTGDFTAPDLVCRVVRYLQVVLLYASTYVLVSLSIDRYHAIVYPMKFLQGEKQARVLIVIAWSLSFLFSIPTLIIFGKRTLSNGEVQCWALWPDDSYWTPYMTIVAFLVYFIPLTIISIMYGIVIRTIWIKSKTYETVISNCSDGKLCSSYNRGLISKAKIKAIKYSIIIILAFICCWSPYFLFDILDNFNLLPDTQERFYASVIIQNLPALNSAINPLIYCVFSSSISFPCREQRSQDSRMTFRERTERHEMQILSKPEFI
MBNL1-CUG inh = inhibitors of human MBNL1 binding to CUG repeat RNA; Q9NR56; TR-FRET MBNL1-His/biotin-(CUG)12 binding, 665/545 ratio; Potency, µM (series often up to 57.5 µM), inactives show at the top dose activity change, negative = inhibition, most hits filed as inhibitors; actives 0.036% (n = 280,000); active = well fitted inhibition curve with a large enough effect in the signal ratio, with a control signal flat, not every such curve was filed as active; inconclusive = small, poorly fitted or top-dose-only effect, or effect the other way, or a change in a side signal; inactive = no such curve, though single readings can be large or run the other way; the % refers to the signal ratio
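TR-FRET between His-tagged MBNL1 and biotin-(CUG)12 RNA, detected with Tb anti-His antibody (0.055 ng/ul) and streptavidin-XL665 (5 nM), 60 min at room temperature. Compounds titrated 92 nM to 58 uM; 665/545 nm ratio normalized to buffer and complex controls.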
RGS12 GoLoco inh = blocks human Gai1 binding to RGS12 GoLoco peptide, red readout | actives 0.44% (n = 230,000) | AID 880 | Potency, µM (titrated, usually from 61.6 µM), without a hit: at the highest dose activity, negative = inhibition, most hits filed as inhibitors | Gai1:RGS12 GoLoco peptide FP, rhodamine, 10 min; active = well fitted inhibition curve with a large enough effect, not every such curve was filed as active; inactive = no such curve, though single readings can be large or run the other way; also: nearly all actives have a fitted effect of over 30% in size
Target sequence (P63096 whole entry, looked up): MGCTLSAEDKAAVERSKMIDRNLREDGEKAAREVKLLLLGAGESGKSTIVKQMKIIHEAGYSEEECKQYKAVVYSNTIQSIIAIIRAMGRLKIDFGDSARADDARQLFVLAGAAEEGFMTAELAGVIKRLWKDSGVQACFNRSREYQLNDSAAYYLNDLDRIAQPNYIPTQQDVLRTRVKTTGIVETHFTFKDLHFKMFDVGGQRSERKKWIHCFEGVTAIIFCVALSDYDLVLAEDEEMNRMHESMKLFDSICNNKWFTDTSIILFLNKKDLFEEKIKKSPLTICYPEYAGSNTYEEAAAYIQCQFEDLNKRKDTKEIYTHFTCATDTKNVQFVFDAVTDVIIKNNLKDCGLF
* = called active by the depositor; ? = inconclusive; · = no result shown; [ ] = another dose, or the depositor's remark. Unless noted, calls follow the shape of the dose curve; as a rule, active = well fitted curve in the direction sought with a large enough effect; inconclusive = small, poorly fitted or top-dose-only effect, or another doubt; inactive = no such curve, though single readings can be large; an effect the other way counts as inactive or inconclusive. Unless noted, % is scaled to controls: 0 for no effect and ±100 for the full control effect; potency is read from the fitted curve at half-maximal effect.

SMILES | IMPase Li cell | Tb PFK block | NPSR antagonist | MBNL1-CUG inh | RGS12 GoLoco inh
Cc1cccc(C(=O)NCC(=O)OCCOc2ccccc2Cl)c1 | · | 2.7% | · | · | ·
Cc1[nH]c2ccccc2c1C(=O)CCl | 3.3% | 0.0% | ? | -8.5% | 32.8%
CC(=O)CCN1C(=O)NC2(CCCc3ccccc32)C1=O (stereo not drawn) | · | 2.7% | · | -2.8% | ·
Cc1nnc(SCCC(=O)Nc2ccccc2Cl)o1 | · | 6.4% | · | -5.2% | ·
CC1=CC2=C(OC1N(C)C)c1cccc3cccc(c13)C2=O (stereo not drawn) | -21.9%[38.3 µM] | 13.5% | ? | ? | 17.8µM*
NS(=O)(=O)c1ccc(NS(=O)(=O)c2ccc(NC(=O)c3ccc(-c4ccccc4)cc3)cc2)cc1 | -0.4%[38.3 µM] | 0.2% | ? | 1.9% | 8.0%
COC(=O)c1cc(Cl)c(NC(=O)/C=C/c2ccc(OC)c(OC)c2)cc1OC | 10µM* | 0.8% | ? | ? | -13.5%
CCNc1ncc2nc(-c3ccc(Cl)cc3)c(=O)n(C[C@H]3CCCO3)c2n1 | 10µM* | · | · | · | -1.3%
CCOc1cc(/C=C2/C(=O)ON=C2C)ccc1OCc1ccccc1 | 23.8% | -9.8% | 26.8% | 9.7% | 25.3%
Cc1ccc(Nc2cc(C)nn2-c2nc(C)cc(C)n2)cc1 | -1.6%[38.3 µM] | -1.9% | 0.794µM* | 0.2% | 0.0%
Cc1ccc(NC(=O)CCS(=O)(=O)c2ccc3nc(C)sc3c2)cc1 | · | 0.4% | · | 1.6% | ·
COc1cc2c(C)nc3c(c(C)nn3-c3ccccc3)c2cc1OC | 11.2µM* | -0.1% | -29.6% | 3.0% | 6.4%
COc1cc(NC(=O)COc2ccc(-n3cnnn3)cc2)cc(OC)c1OC | · | -1.5% | · | · | ·
CC(=O)N/C(=C\c1ccccc1)C(=O)OCC(=O)c1c(N)n(C)c(=O)n(C)c1=O | · | -0.7% | · | · | ·
COc1cc(C)ccc1OCCOc1cc(C)ccc1Cl | 16.1%[38.3 µM] | -3.2% | 10µM* | -0.8% | 13.7%
O=C(c1cc2sccc2n1Cc1ccccc1)N1CCc2ccccc21 | 13.2%[38.3 µM] | 6.7% | 10µM* | 121.5% | 2.6%
Cc1ccc(S(=O)(=O)N2CCC(C(=O)NCC(C)(C)N3CCOCC3)CC2)c(C)c1 | · | -0.7% | · | · | ·
Cc1ccc(-n2nc3c(=O)n(CCCC(=O)NCc4cccc(F)c4)nc(C)c3c2C)cc1 | · | 3.6% | · | -0.3% | ·
COc1ccc(-c2nc3cnc(Oc4ccccc4)nc3n(CCC#N)c2=O)cc1 | 10µM* | · | · | · | 1.3%
CCCc1cc(=O)[nH]c2nnc(SCC(=O)NCc3ccc4c(c3)OCO4)n12 | · | 2.8% | · | · | ·
O=C(/C=C/c1cccc([N+](=O)[O-])c1)c1ccccc1 | -0.3% | · | · | · | 1.8%
CCC(C)c1ccc(O)c(NC(=O)c2cccnc2)c1 (stereo not drawn) | 10µM* | 2.0% | -17.1%[46.1 µM] | 2.6% | -1.6%
CN1c2ccccc2C(C)(C)[C@]12C=Cc1cc(O)ccc1O2 | 53.3%[38.3 µM] | -1.2% | 12.6µM* | 7.1% | 67.1%
CC(=O)Nc1ccc(-c2ccccc2)s1 | 4.3%[38.3 µM] | -8.5% | -6.7%[46.1 µM] | 8.7% | 17.8µM*
Cc1ccc(-c2cc(C(=O)Nc3ccc(S(=O)(=O)Nc4cc(C)on4)cc3)c3ccccc3n2)c(C)c1 | 6.9%[38.3 µM] | 1.8% | 10µM* | -3.4% | 5.6%
SMILES | IMPase Li cell | Tb PFK block | NPSR antagonist | MBNL1-CUG inh | RGS12 GoLoco inh
COc1ccc(CNC(=O)C(OC(=O)c2cccs2)C(C)C)cc1 (stereo not drawn) | · | -0.6% | · | 1.0% | ·
O=C(C1=C(O)C(=O)N(CCc2ccccc2)C1c1ccncc1)c1cc2ccccc2o1 (stereo not drawn) | 4.47µM* | 0.2% | -47.2% | 87.3% | 5.7%
N#Cc1c(Cl)nc(SCc2ccccc2)nc1-c1ccccc1 | 2.51µM* | 10.9% | -17.9%[46.1 µM] | 39.0% | 12.3%
O=C(C1=C(O)C(=O)N(CCCN2CCOCC2)C1c1ccccn1)c1cc2ccccc2o1 (stereo not drawn) | 11.2µM* | 3.4% | 23.8%[46.1 µM] | ? | -1.2%
Cc1cnc(CNc2ncnc3ccc(-c4ccccc4Cl)cc23)cn1 | 6.2% | · | · | · | 19.2%
CCOC(=O)CCCCC(=O)c1[nH]c(=O)[nH]c1C[n+]1ccc(C)cc1 | 9.7% | -1.3% | 15.9% | ? | 3.1%
O=C(Oc1c(CN2CCOCC2)cc(Cl)c2cccnc12)c1ccccc1F | 18.0% | -0.1% | 7.94µM* | · | 8.4%
CCOC(=O)c1cc([N+](=O)[O-])c([N+](=O)[O-])cc1NC(C)=O | 26.4% | -6.2% | 10µM* | ? | -11.3%
O=C(O)c1ccc(O)cc1O | 4.5% | 1.1% | · | · | -10.0%
S=C(Nc1ccccc1)c1ccccn1 | 38.7%[38.3 µM] | -26.1% | 3.98µM* | 10.5% | -6.0%
O=C(Nc1ccc(N2CCCC2)cc1)c1cccc(Cl)c1Cl | · | 2.1% | · | 6.2% | ·
COc1cc2c(cc1NC(=O)c1cccc([N+](=O)[O-])c1)oc1ccccc12 | 26.8%[38.3 µM] | -2.0% | 10µM* | ? | 7.9%
Cc1ccc(C(=O)N2CCN(c3ccc([N+](=O)[O-])cc3-n3cccc3)CC2)cc1 | · | 0.8% | 10µM* | 23.1% | -3.1%
CC1C2(C)OC(=N)C(C#N)(C(C)O2)C1(C#N)C#N (stereo not drawn) | · | 3.3% | 12.2% | 19.5% | 25.1µM*
Cc1ccc(C)c2c1[nH]c1ccccc12 | 25.4%[38.3 µM] | -0.4% | 9.4%[46.1 µM] | -0.3% | -8.9%
Cc1cc(NS(=O)(=O)c2ccc(NC(=O)CCCOc3ccccc3C)cc2)nc(C)n1 | · | 0.9% | · | 4.7% | ·
COc1ccc(C(=O)NCCc2ccccn2)cc1S(=O)(=O)Nc1ccc(Br)cc1 | · | -12.4% | · | · | ·
CCCCNC(=O)[C@]1(C)CCC[C@@]2(C)C3CC[C@@]4(C)C[C@]3(CCC21)CC4=O (stereo partly drawn) | · | -7.6% | · | · | ·
O=C(/C=C\c1ccco1)Nc1nc(-c2ccc3ccccc3c2)cs1 | · | -1.4% | 1.6%[46.1 µM] | 9.9% | ·
CC(C)C(OC(=O)c1cccs1)C(=O)NCc1cccs1 (stereo not drawn) | 25.1µM* | 1.4% | -9.9%[7.67 µM] | 4.0% | 7.0%
O=C(NC1(O)C(=O)c2ccccc2C1=O)c1c(Cl)cccc1Cl | · | 19.4% | 3.0% | ? | -2.1%
C#C[C@@]1(O)CC[C@@H]2[C@@H]3CCC4=C(CCC(=O)C4)[C@H]3CC[C@]21C | -6.3% | · | · | · | 1.6%[21.6 µM]
CCCC(=Nc1ccc(N)cc1)C1=C(O)C(C(=O)OC)C(C)(C)CC1=O (stereo not drawn) | 61.2%[38.3 µM] | -2.8% | -8.8%[46.1 µM] | ? | 14.1µM*
